Assay results published in PubChem BioAssay AID1220 (Sanford-Burnham Center for Chemical Genomics, 2008).
The campaign covered roughly 190,000 compounds. About 1,300 (0.68%) were called active. No stated cut-off is given here; in the data, active means inhibition above about 50%; inactive means the rest. The entries come from a sample that favours actives as a whole.

What follows are compounds tested against Mannose-6-phosphate isomerase (Homo sapiens) (UniProt P34949) (assay: MPI inhibition at elevated mannose 6-phosphate – biochemical, fluorescence intensity, high mannose 6-phosphate, primary screen (AID 1220)). Settings: recombinant PMI enzyme, coupled fluorescence intensity; at 20 µM; stronger effect = higher value.
Mannose-6-phosphate isomerase (Homo sapiens), sequence (P34949 whole entry, looked up): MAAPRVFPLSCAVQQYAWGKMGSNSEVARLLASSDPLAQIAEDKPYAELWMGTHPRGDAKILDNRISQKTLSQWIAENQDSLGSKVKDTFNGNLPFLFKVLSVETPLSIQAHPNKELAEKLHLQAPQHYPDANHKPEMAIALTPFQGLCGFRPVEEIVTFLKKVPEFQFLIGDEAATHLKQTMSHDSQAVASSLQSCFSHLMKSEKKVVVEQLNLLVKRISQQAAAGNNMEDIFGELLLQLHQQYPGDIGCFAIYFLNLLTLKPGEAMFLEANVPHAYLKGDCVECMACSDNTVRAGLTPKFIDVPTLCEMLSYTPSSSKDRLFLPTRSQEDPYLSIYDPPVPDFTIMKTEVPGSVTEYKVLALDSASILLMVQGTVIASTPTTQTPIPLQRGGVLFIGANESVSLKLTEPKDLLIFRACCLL

Compound	inhibition
COc1cc2cc(C(N)=O)c(N)nc2cc1OC	-0.4% (inactive)
Oc1oc(-c2cccc3ccccc23)nc1/C=N/c1nccs1	9.5% (inactive)
Nc1cc(=O)[nH]c(SCC(=O)Nc2cccc(Cl)c2Cl)n1	4.4% (inactive)
CCCCN(CCCC)C(=S)NC(=O)c1ccccc1Cl	7.7% (inactive)
COc1ccc2c(c1)CC/C(=C/c1ccco1)C2=O	57.4% (active)
O=[N+]([O-])c1ccccc1S(=O)(=O)N1CCN(Cc2ccsc2)CC1	7.8% (inactive)
CCOC(=O)c1ccc(N2C(=O)CC(N3CCOCC3)C2=O)cc1 (configuration not stated)	-0.3% (inactive)
C#Cc1ccc([C@@H]2C=C(C(=O)O)O[C@H](OCc3ccc(CO)cc3)C2)cc1	0.7% (inactive)
COc1ccc(/C=N/Nc2nnc(C)n2N)cc1OC	67.2% (active)
CC(C)CC1NC(=O)N(CC(=O)N2CCCc3ccccc32)C1=O (configuration not stated)	-5.9% (inactive)
Cc1nnc(SCC(=O)NC2CCCCC2)n(N)c1=O	-2.5% (inactive)
Cc1cc(C)c(S(=O)(=O)Nc2cccc3nsnc23)c(C)c1	19.4% (inactive)
Fc1ccc(CN2CCCCCCC2)cc1	-6.8% (inactive)
COc1cc(-c2nnc(SCC(=O)OC3CCCCC3)o2)cc(OC)c1OC	5.5% (inactive)
C=CCSC1=N/C(=C\c2ccc(C)o2)C(=O)S1	7.9% (inactive)
Cc1ccc(OCCOc2cccc3ccc(C)nc23)c([N+](=O)[O-])c1	55% (active)
COC(=O)C1=C(C)OC(N)=C(C#N)C1c1cccnc1 (configuration not stated)	0.3% (inactive)
COc1cccc(-c2nnc(SCC(=O)Nc3cc(C)on3)n2C)c1	-5.8% (inactive)
CC(C)c1ccc(N2C(=O)CC(Sc3ncn[nH]3)C2=O)cc1 (configuration not stated)	22.4% (inactive)
CCOc1cc(N2CCOCC2)c(OCC)cc1NC1=NCCCCC1	50.1% (active)
COc1ccc(CCNC(=O)CCCn2nc(C)c([N+](=O)[O-])c2C)cc1OC	8.3% (inactive)
CCOc1c(O)ccc(C2NC(=O)NC(C)=C2C(=O)OC)c1[N+](=O)[O-] (configuration not stated)	50.9% (active)
CC1CC2(CCCCC2)Nc2c1ccc1ccccc21 (configuration not stated)	-36.7% (inactive)
Cc1ccc(S(=O)(=O)Nc2nc3ccc(S(=O)(=O)N4CCCC4)cc3s2)cc1	-22.6% (inactive)
CCOC(=O)N1CCN(C(=O)Nc2ccc3nc(-c4ccccn4)c(-c4ccccn4)nc3c2)CC1	25.7% (inactive)

Compound	inhibition
CC1CCCCC1NC(=O)CO/N=C/c1ccccc1OC(F)F (configuration not stated)	5.8% (inactive)
Cc1ccc(Cl)cc1N1CCN(C(=O)CCC(=O)O)CC1	-5.1% (inactive)
Cc1ccc(CN2CCN(Cc3cnc(C)[nH]3)CC2CCO)cc1 (configuration not stated)	2% (inactive)
CCOc1ccc2[nH]c(=S)[nH]c2c1	20.7% (inactive)
Nc1c(C(=O)Nc2ccccc2F)sc2nc(-c3ccco3)ccc12	59.6% (active)
O=C(CCOc1ccccc1)Nc1cccc(S(=O)(=O)Nc2ccccc2Cl)c1	13.1% (inactive)
CCOC(=O)Cc1csc(SCn2nnc3ccccc3c2=O)n1	-0.1% (inactive)
COc1ccccc1OCC(=O)Nc1ccccn1	1.4% (inactive)
CCCc1[nH]n(-c2nc3ccccc3s2)c(=O)c1C=NCC1CCCO1 (configuration not stated)	51% (active)
Cc1cc(C)cc(NC(=S)/C(=C(\[O-])c2ccc(Cl)s2)[n+]2cccc(C)c2)c1	51.9% (active)
CC(=O)N1C(C)(C)CC(=NOS(=O)(=O)c2ccccc2)CC1(C)C	-21.1% (inactive)
O=C(Cn1nc(-c2ccccc2)ccc1=O)Nc1cccc(NC(=O)c2ccccn2)c1	-11.7% (inactive)
CNc1nc2[nH]c(=O)c3c(c2s1)OC(N)=C(C#N)C3c1ccccc1 (configuration not stated)	52% (active)
CCOC(=O)c1c(C)[nH]c2c1cc(O)c1ccccc12	61.2% (active)
Nc1ccc(N2CCCCC2)c(Cl)c1	2.9% (inactive)
CCn1c(Cc2ccccc2)nnc1SCC(=O)NC(C)(C)C	52.9% (active)
CCOC(=O)c1c(C)oc2c(CC(=O)c3ccccc3)c(Cl)c(O)c(O)c12	8.9% (inactive)
CC(=O)CC(=O)Nc1ccc(C(N)=O)cc1	6.1% (inactive)
CCN1C(=O)C2C(c3cccc(F)c3)NC(CC)(C(=O)OC)C2C1=O (configuration not stated)	2.1% (inactive)
COc1ccc(NC(=O)c2cc(Br)c(Br)s2)cn1	53.2% (active)
COc1cc(OC)cc(C(=O)N2CCCc3ccccc32)c1	12.7% (inactive)
O=C(Nc1ccc([N+](=O)[O-])cc1)Nc1ccc(N2CCOCC2)c2nonc12	57.9% (active)
CCOc1ccccc1N1CCN(CC(=O)Nc2nnc(CC)s2)CC1	-13% (inactive)
COc1ccc(-c2nn3c(-c4ccc(F)cc4)nnc3s2)cc1	-6.8% (inactive)
CCc1[nH]c(=O)[nH]c1C(C)S(=O)(=O)c1ccc(C)cc1 (configuration not stated)	70.3% (active)

Compound	inhibition
CCN1C(=O)c2cccc3c(S(=O)(=O)NCc4ccccn4)ccc1c23	-3.8% (inactive)
CC(=O)OCc1c(F)c(F)c(-n2nc(C)cc2C)c(F)c1F	1.5% (inactive)
Clc1ncc(CSc2ccccc2)s1	-2.5% (inactive)
CC1CCC2C(=O)N(c3ccc(C(=O)Oc4cccc5cccnc45)cc3)C(=O)C2C1 (configuration not stated)	48.7% (inactive)
O=C(CC1(O)C(=O)N(Cc2cccc3ccccc23)c2ccccc21)c1cccnc1 (configuration not stated)	2.3% (inactive)
Fc1ccccc1CNc1cc(Cl)cc(Cl)c1	5.3% (inactive)
COc1ccc(OC)c(-n2c(-c3cccc(S(=O)(=O)N(C)C)c3)n[nH]c2=S)c1	15.9% (inactive)
CCc1ccc(C2CC(=O)N3CN(c4ccccc4)CSC3=C2C#N)cc1 (configuration not stated)	-47.1% (inactive)
Cc1ccc(C2C3CN(C(C)C)CC=C3C(C#N)=C(N)C2(C#N)C#N)cc1 (configuration not stated)	24.4% (inactive)
CC(=O)N1CCN(C2=Nc3cccc4cccc2c34)CC1	52.4% (active)
CCCS(=O)(=O)C(=C(Nc1ccccc1)Nc1ccccc1)S(=O)(=O)CCC	-4.7% (inactive)
C/C(=N\Nc1ccccn1)c1ccc(C(C)C)cc1	11.6% (inactive)
CCN1CCN(c2cc(C)c3cc(NC(=O)c4ccc(Br)o4)ccc3n2)CC1	-5.1% (inactive)
C=CCOc1c(Cl)cc(CNc2ccc3[nH]c(=O)[nH]c3c2)cc1OC	35% (inactive)
O=[N+]([O-])c1ccc2cn[nH]c2c1	1.3% (inactive)
COc1ccc(OC)c(N=C2C(=O)Nc3ccccc32)c1	5.1% (inactive)
O=C(O)C1CN(c2ncccc2[N+](=O)[O-])C1	26.1% (inactive)
O=C(NCc1ccccc1)C1=C[C@H](c2ccc3c(c2)OCO3)C[C@H](OCCCCO)O1	64.5% (active)
O=C(O)c1[nH]c2ccccc2c1C=NCc1ccccc1Cl	-5% (inactive)
CCCCCCOC1(c2ccccc2)OC(=O)c2ccccc21 (configuration not stated)	11.5% (inactive)
O=C(CSc1cccc2cccc(Cl)c12)NC1=NCCS1	51.9% (active)
Cc1cccc(-c2nnc(SCC#N)n2Cc2ccccc2)c1	-0.8% (inactive)
O=C(O)C1=C[C@@H](c2ccc(C(F)(F)F)cc2)C[C@@H](OCc2ccc(CO)cc2)O1	-0.6% (inactive)
Oc1ccc(/C=N/NC(=S)Nc2cccnc2)c(O)c1	-11.9% (inactive)
Cc1ccccc1-n1c(=O)cc(N2CCC3(CC2)OCCO3)[nH]c1=O	7% (inactive)

Compound	inhibition
CCc1ccc(S(=O)(=O)Nc2cc(SCC(=O)O)c(O)c3ccccc23)cc1	7.4% (inactive)
CC1(C)CC(=O)c2cnc3c(C#N)cnn3c2C1	6.6% (inactive)
CCN1CCN(C(c2cccs2)C(C)NC(=O)NC2CCCCC2)CC1 (configuration not stated)	6% (inactive)
Cc1cccc(Cn2ccc(NC(=O)c3cccnc3)n2)c1	-9.3% (inactive)
COc1nccc(Nc2ccccc2)c1C#N	-7.6% (inactive)
CCOC(=O)c1cccc(NC(=O)CN(c2ccc(OC)cc2)S(=O)(=O)c2c(C)noc2C)c1	19.2% (inactive)
COc1cc(OC)c2c(c1)C(=O)OC2	-32.4% (inactive)
CC1=CC(C)(C)Nc2cc(C)c(C)cc21	56.3% (active)
O=C(OCCN1CCOCC1)c1cccs1	9% (inactive)
C(=N\Nc1nc(N2CCCCCC2)nc(N2CCCCCC2)n1)/c1ccccc1	23.1% (inactive)
Cc1ccc(C)c(S(=O)(=O)N2CCN(Cc3ccc(O)c4ncccc34)CC2)c1	19.7% (inactive)
COC(=O)c1ccc2c(c1)N(C)C(=O)CS2	6.4% (inactive)
CCN(CC)CCCNC(=O)c1ccc2c(SCC(=O)O)c3c(nc2c1)CCC3	-9.3% (inactive)
CCC(C(=O)Nc1cnccn1)c1ccccc1 (configuration not stated)	4% (inactive)
COc1cc(C)nc(N2CCC(C(=O)NC3CCCCC3)CC2)n1	3.7% (inactive)
O=C(O)c1cc(Cl)c(Cl)cc1C(=O)Nc1cccc2ncccc12	54.8% (active)
COc1ccc(/C=C/C(=O)OCCCN(C)C)cc1	-6.3% (inactive)
CCOC(=O)c1c2ccc(OCC(=O)N/N=C/c3ccc(Cl)cc3)cc2n2ccccc12	48.6% (inactive)
CCNC(=S)N/N=C/c1ccccc1[N+](=O)[O-]	-1.5% (inactive)
COc1cccc(NC(=O)NC2(C(F)(F)F)Oc3ccccc3O2)c1	48.7% (inactive)
Cc1ccc(Nc2cc(C)nc3c(C)ccc([N+](=O)[O-])c23)cc1	10.2% (inactive)
CCCCOc1ccc(C(=S)N2CCC(C(N)=O)CC2)cc1	9.1% (inactive)
